Measurements: article PMC4336329 (PLoS ONE, 2015)
Hit rate of the full screen: of about 310,000 compounds, about 14,000 (4.5%) showed an effect of 50% or more. The effect is printed as a negative number. The sample holds strong results, similar compounds and a random draw of the others, so the mix is not that of the screen.

target: human ether-à-go-go-related gene (hERG) potassium channel (human, UniProt Q12809); experiment: primary screen, population patch clamp on CHO cells stably expressing hERG; higher = less effect of the substance
Sequence (Q12809 whole entry, looked up): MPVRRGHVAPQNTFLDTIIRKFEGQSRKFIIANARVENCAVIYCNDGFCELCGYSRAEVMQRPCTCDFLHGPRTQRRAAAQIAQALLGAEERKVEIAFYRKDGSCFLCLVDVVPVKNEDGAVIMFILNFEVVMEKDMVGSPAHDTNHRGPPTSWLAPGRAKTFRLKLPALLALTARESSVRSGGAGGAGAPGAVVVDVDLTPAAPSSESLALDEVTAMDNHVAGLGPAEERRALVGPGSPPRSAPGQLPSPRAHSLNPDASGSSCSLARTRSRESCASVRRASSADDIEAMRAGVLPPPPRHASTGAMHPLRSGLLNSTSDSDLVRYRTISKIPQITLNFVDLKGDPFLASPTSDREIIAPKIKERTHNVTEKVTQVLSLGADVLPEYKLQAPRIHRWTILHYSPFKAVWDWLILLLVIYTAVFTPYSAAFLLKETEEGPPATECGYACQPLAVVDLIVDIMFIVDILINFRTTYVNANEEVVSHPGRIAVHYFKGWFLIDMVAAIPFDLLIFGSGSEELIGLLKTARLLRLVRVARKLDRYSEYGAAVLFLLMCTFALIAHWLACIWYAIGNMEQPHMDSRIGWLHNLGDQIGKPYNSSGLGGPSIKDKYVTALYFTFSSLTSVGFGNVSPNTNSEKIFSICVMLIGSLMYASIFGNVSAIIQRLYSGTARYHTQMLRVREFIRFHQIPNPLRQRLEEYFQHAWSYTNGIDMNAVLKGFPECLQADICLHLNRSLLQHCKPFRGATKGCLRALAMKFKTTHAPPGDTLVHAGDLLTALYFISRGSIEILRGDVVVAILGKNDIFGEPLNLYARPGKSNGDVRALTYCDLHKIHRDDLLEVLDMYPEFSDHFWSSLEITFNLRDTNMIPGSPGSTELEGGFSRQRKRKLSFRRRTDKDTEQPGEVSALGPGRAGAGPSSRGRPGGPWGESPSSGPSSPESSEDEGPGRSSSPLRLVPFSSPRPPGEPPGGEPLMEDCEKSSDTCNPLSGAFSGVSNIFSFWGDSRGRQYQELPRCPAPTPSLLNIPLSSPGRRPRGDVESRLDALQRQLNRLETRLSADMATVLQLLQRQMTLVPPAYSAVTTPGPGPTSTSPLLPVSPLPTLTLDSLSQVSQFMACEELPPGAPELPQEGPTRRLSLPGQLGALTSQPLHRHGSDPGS
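Note: peak tail current of the secondary pulse compared with the same well before compound.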

Going from `O=C(COC(=O)Cn1nc(-c2ccccc2)oc1=O)Nc1ccc(F)cc1` to `O=C(CSc1nncc2ccccc12)Nc1ccc(C(=O)O)cc1`, the “hERG current change (%, negative = inhibition) at 10uM” value rises from 4.6% to 10.6%.

Compared with `CC1=C(C/C=C(\C)CCCC(C)CCCC(C)CCCC(C)C)C(=O)c2ccccc2C1=O` (stereo not drawn), `CCCOc1ccc(N2C(=O)C3C(C(C)C)NC4(C(=O)c5ccccc5C4=O)C3C2=O)cc1` (stereo not drawn) is lower in “hERG current change (%, negative = inhibition) at 10uM” value: 25.4% for the first, -0.496% for the second.

First: COC(=O)c1sccc1NC(=O)Nc1ccccc1F
Second: Cc1c(C(=O)N2CCC(Cc3ccccc3)CC2)cccc1[N+](=O)[O-]
The “hERG current change (%, negative = inhibition) at 10uM” value of the first is higher: 13.4% for the first, -34.3% for the second.

Going from `O=C(NNC1CC(=O)N(c2ccc3c(c2)OCCO3)C1=O)c1ccc(Cl)cc1` (stereo not drawn) to `Cc1ccccc1CN1CCC(n2nccc2NC(=O)c2ccc3c(c2)OCO3)CC1`, the “hERG current change (%, negative = inhibition) at 10uM” value falls from 10.1% to -9.06%.

First: Cc1ccc(CNC(=O)CNS(=O)(=O)c2ccc(Br)s2)cc1
Second: Cc1ccc(S(=O)(=O)Nc2cc(C(=O)Nc3cc(C)cc(C)c3)ccc2Cl)cc1
The “hERG current change (%, negative = inhibition) at 10uM” value of the first is higher: -0.279% for the first, -5.44% for the second.

Going from `O=C1C2C3C=CC(C4CC34)C2C(=O)N1/N=C/c1ccc(-c2cccc([N+](=O)[O-])c2)o1` (stereo not drawn) to `O=[N+]([O-])c1cccc(CN2CCC(Cc3ccccc3)CC2)c1`, the “hERG current change (%, negative = inhibition) at 10uM” value falls from -14.1% to -31.4%.

Going from `O=C(COC(=O)c1ccc(O)cc1)NC1CCCC1` to `O=C(c1ccc([N+](=O)[O-])cc1)N1CCC(Cc2ccccc2)CC1`, the “hERG current change (%, negative = inhibition) at 10uM” value falls from 14% to -73.4%.

First: C#CCOc1ccc(/C=C2/C(=O)N(c3cccc(C(=O)O)c3)N=C2C)cc1OC
Second: COc1ccc(C(C)=O)cc1CN1C(=O)C(C)N(c2ccc(C)cc2)C1=O (stereo not drawn)
The “hERG current change (%, negative = inhibition) at 10uM” value of the first is higher: -2.13% for the first, -25.4% for the second.

Going from `CCCN(CC#CC(O)(c1ccccc1)c1cccnc1)CCC` (stereo not drawn) to `CCOc1ccccc1NC(=O)CSc1ccc2nnc(-c3cccnc3)n2n1`, the “hERG current change (%, negative = inhibition) at 10uM” value falls from -37.3% to -61.9%.

Compared with `COc1ccc(CCNC(=O)CSc2nnc3ccc(-c4ccccn4)nn23)cc1OC`, `COc1ccc(CCNC(=O)CSc2nnc3ccc(-c4ccccn4)nn23)cc1` is lower in “hERG current change (%, negative = inhibition) at 10uM” value: 2.17% for the first, -51.6% for the second.

First: COc1ccccc1NC(=O)CSc1ccc2nnc(-c3cccnc3)n2n1
Second: COc1ccccc1NC(=O)CSc1ccc2nnc(-c3ccncc3)n2n1
The “hERG current change (%, negative = inhibition) at 10uM” value of the first is lower: -57% for the first, -31.3% for the second.

First: COc1ccc(NC(=O)CSc2ccc3nnc(-c4ccccn4)n3n2)c(OC)c1
Second: COc1ccc(OC)c(NC(=O)CSc2ccc3nnc(-c4ccccn4)n3n2)c1
The “hERG current change (%, negative = inhibition) at 10uM” value of the first is higher: -25.9% for the first, -69% for the second.

Compared with `COc1ccccc1NC(=O)CSc1ccc2nnc(-c3ccccn3)n2n1`, `COc1ccccc1NC(=O)CSc1ccc2nnc(-c3ccc(C)cc3)n2n1` is lower in “hERG current change (%, negative = inhibition) at 10uM” value: 0.136% for the first, -26.6% for the second.

Compared with `O=C(CSc1ccc2nnc(-c3cccnc3)n2n1)Nc1ccc(F)cc1F`, `COc1ccc(NC(=O)CSc2ccc3nnc(-c4cccnc4)n3n2)c(OC)c1` is lower in “hERG current change (%, negative = inhibition) at 10uM” value: -21.5% for the first, -32.4% for the second.

Compared with `O=C(CSc1ccc2nnc(-c3cccnc3)n2n1)Nc1ccccc1C(F)(F)F`, `COc1ccc(OC)c(NC(=O)CSc2ccc3nnc(-c4cccnc4)n3n2)c1` is lower in “hERG current change (%, negative = inhibition) at 10uM” value: -33.3% for the first, -61.1% for the second.

Going from `O=C(CSc1nnc2ccc(-c3ccccn3)nn12)NCCc1ccccc1` to `COc1ccc(OC)c(NC(=O)CSc2ccc(-c3cccnc3)nn2)c1`, the “hERG current change (%, negative = inhibition) at 10uM” value falls from -6.49% to -17.6%.

First: COc1ccc(C(O)C(C)NC(C)C(O)c2ccc(OC)cc2)cc1 (stereo not drawn)
Second: Cc1ccc(C(=O)Nc2ccc(NC(=O)c3ccc(C)o3)cc2)o1
The “hERG current change (%, negative = inhibition) at 10uM” value of the first is higher: 4.3% for the first, -1.94% for the second.

Compared with `COc1ccc(S(=O)(=O)N2CCN(Cc3cc(OC)c(O)c(OC)c3)CC2)cc1.O=C(O)C(=O)O`, `Cc1cc(C(=O)N2CCC(Cc3ccccc3)CC2)ccc1[N+](=O)[O-]` is lower in “hERG current change (%, negative = inhibition) at 10uM” value: 4.57% for the first, -38.5% for the second.

Compared with `CN(C)CCNc1nc(-c2ccccc2)nnc1C(F)(F)F`, `CCn1nc(NC(=O)c2ccco2)c2cc3ccccc3nc21` is higher in “hERG current change (%, negative = inhibition) at 10uM” value: -3.83% for the first, -0.887% for the second.

Going from `CN1CCN(C(=O)c2ccc3c(c2)NC(=O)C(N2CCOCC2)S3)CC1` (stereo not drawn) to `Cc1ccc(C(=O)N2CCC(Cc3ccccc3)CC2)cc1[N+](=O)[O-]`, the “hERG current change (%, negative = inhibition) at 10uM” value falls from 3.85% to -63.8%.

Compared with `Cc1cc2nc(-c3cccnc3SCC(=O)NCc3ccco3)[nH]c2cc1C`, `Cc1ccc(NC(=O)CSc2nc(=O)n(Cc3ccncc3)c3c2CCC3)c(C)c1` is lower in “hERG current change (%, negative = inhibition) at 10uM” value: -5.15% for the first, -26.1% for the second.

First: O=[N+]([O-])c1ccc(CN2CCC(Cc3ccccc3)CC2)cc1
Second: O=[N+]([O-])c1ccc(C(=S)N2CCC(Cc3ccccc3)CC2)cc1
The “hERG current change (%, negative = inhibition) at 10uM” value of the first is lower: -55.1% for the first, -32.4% for the second.

Compared with `O=C(c1ccccc1[N+](=O)[O-])N1CCC(Cc2ccccc2)CC1`, `Cc1ccc(F)cc1CNC(=O)C1CCC(=O)N(CCCN2CCCC2=O)C1` (stereo not drawn) is higher in “hERG current change (%, negative = inhibition) at 10uM” value: -19% for the first, 14.6% for the second.

First: CCN(CC)CCn1c2c(c(SCC(=O)Nc3nc4ccc(C)cc4s3)nc1=O)CCC2
Second: Cc1ccc2nc(NC(=O)CSc3nc(=O)n(CCCN(C)C)c4c3CCC4)sc2c1
The “hERG current change (%, negative = inhibition) at 10uM” value of the first is higher: -30.4% for the first, -50.2% for the second.

First: CN(C)CCCn1c2c(c(SCC(=O)Nc3nccs3)nc1=O)CCC2
Second: Cc1ccc(NC(=O)CSc2nc(=O)n(CCCN(C)C)c3c2CCC3)c(C)c1
The “hERG current change (%, negative = inhibition) at 10uM” value of the first is higher: -9.32% for the first, -50.6% for the second.

Compared with `CN(C)CCCn1c2c(c(SCC(=O)Nc3ccc4c(c3)OCCO4)nc1=O)CCC2`, `Cc1cc(NC(=O)CSc2nc(=O)n(CCCN(C)C)c3c2CCCC3)no1` is higher in “hERG current change (%, negative = inhibition) at 10uM” value: -12.2% for the first, -7.06% for the second.

Going from `Cc1ccc2nc(NC(=O)CSc3nc(=O)n(CCN(C)C)c4c3CCCC4)sc2c1` to `Cc1cc(NC(=O)CSc2nc(=O)n(CCN(C)C)c3c2CCCC3)no1`, the “hERG current change (%, negative = inhibition) at 10uM” value rises from -50.2% to -6.91%.
